# From the supplement of paper PMC3334620
# Whole data set: some 33,000 sequences, median “E-score (-0.5 to 0.5)” near -0.032, cut for the highest 2% near 0.36. Many of the other results were omitted from the sample, so the highest values are more common in it than they were.
# Molecular target: T1, Sko1 (UniProt Q02100)
# T1 sequence: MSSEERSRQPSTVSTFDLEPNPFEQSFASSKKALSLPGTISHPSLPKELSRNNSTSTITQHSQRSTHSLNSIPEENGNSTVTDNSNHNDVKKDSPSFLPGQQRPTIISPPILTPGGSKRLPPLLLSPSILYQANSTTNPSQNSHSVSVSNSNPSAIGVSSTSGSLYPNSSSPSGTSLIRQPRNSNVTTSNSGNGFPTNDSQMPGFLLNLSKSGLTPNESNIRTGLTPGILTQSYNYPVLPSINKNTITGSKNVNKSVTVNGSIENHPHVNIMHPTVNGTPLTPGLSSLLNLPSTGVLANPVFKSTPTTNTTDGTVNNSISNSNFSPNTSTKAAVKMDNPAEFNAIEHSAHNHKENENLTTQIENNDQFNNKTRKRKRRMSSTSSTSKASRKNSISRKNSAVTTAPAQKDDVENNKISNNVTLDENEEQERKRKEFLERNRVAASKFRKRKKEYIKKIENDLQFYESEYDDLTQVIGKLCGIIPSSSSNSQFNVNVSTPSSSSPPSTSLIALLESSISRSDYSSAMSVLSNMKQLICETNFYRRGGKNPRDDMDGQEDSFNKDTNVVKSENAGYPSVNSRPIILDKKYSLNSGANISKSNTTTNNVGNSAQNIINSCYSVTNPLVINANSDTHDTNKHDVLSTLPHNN
# Test: PBM E-score (8-mer binding enrichment) (E-score (-0.5 to 0.5)); higher = stronger / more preferred TF binding
# Conditions: protein concentration: 200 nM; construct: GST-full length
# Method in brief: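 Yeast transcription factors carrying a GST tag, as full-length proteins or DNA-binding domains, were produced by PURExpress in vitro transcription/translation. About 100-200 nM protein was applied to universal all-10-mer Agilent arrays, double-stranded by primer extension on fresh or once-stripped slides. Bound protein was detected with fluorescent anti-GST, and scans were normalised with masliner. The Universal PBM Analysis Suite gave each ungapped eight-base word, pooled with its reverse complement, an E-score, a modified Wilcoxon-Mann-Whitney statistic.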
row,Sequence,PBM E-score
1,ATCGGCCC,-0.133
2,GATTACGA,0.418
3,TACGTGCA,0.423
4,CTACATAA,0.194
5,GGTCAAAA,0.096
6,ATTCTAGG,0.0401
7,TTACGGAA,0.246
8,GCCTACAA,-0.169
9,CTTCGTCA,0.412
10,CATTACCC,-0.0584
11,CTGGTACA,-0.00751
12,CTGCGTTA,0.0283
13,AGACGTAA,0.447
14,ATTACGAG,0.36
15,CTCGTATA,0.0394
16,CACTTACG,0.382
17,GTACGGAA,-0.00063
18,AAACGTTA,0.3
19,AACACCAA,0.109
20,AGTCGTAT,0.0845
21,TACGTTGA,0.38
22,TCGTCACA,0.379
23,CTTACGTC,0.459
24,CATTAGCC,-0.188
25,ATTTAGTA,0.25

row,Sequence,PBM E-score
1,ACGACGAG,0.00694
2,ACGTTGTG,0.311
3,AAAGTATT,0.0493
4,CGTAGACA,0.264
5,AGCACGTC,0.309
6,GACGGTAC,0.171
7,CCGGCCGG,-0.373
8,ATAATGGA,0.068
9,GGGTCAGA,-0.219
10,AAGATGAC,0.337
11,CATCCTGA,0.0812
12,TAAACGAA,0.116
13,CAAACCAG,-0.071
14,CCTCACGC,0.0875
15,CCTGACGA,0.24
16,CCGTTTTC,0.0601
17,TCGCGTAA,0.393
18,CCGTAACC,-0.0904
19,AATAACGG,0.138
20,CATCATAA,0.299
21,CGCACGTC,0.333
22,CTTATGAA,-0.0245
23,TACGCACA,0.401
24,CCTCTGCA,-0.229
25,CTCTTTCA,-0.0826

row,Sequence,PBM E-score
1,ATACGTCG,0.422
2,AGGCGTAA,0.206
3,AGACGCAA,0.258
4,ACGTAGAC,0.415
5,CCCGTAGG,-0.194
6,GCGTCACA,0.406
7,GTGTCCAA,0.142
8,GAATCATC,0.0732
9,CGTATTTA,0.419
10,CATGCGTA,0.38
11,GCACCGCC,-0.218
12,ACAATACT,0.151
13,ATGGGGCA,-0.185
14,GCCGTAGC,-0.328
15,AGCGTAAA,0.189
16,CGCAGCTC,-0.0758
17,CATTACGC,0.409
18,CTGTCGTC,0.21
19,ACGTCTGA,0.339
20,AGAAGCTG,-0.0693
21,ATTACGGC,0.303
22,GTTCGCGA,0.133
23,ATACGGAA,0.141
24,CACTACCA,-0.029
25,ATAAATAC,0.23

row,Sequence,PBM E-score
1,ACGTTTAG,0.355
2,AACGCATA,0.219
3,CGGTTCTC,-0.0999
4,CAACGTAA,0.447
5,ATACCGTG,-0.0765
6,ACGTTTAC,0.345
7,CTCACGAA,0.138
8,CGAATACG,0.406
9,GATACGAA,0.227
10,GGCGCCAA,-0.179
11,TCTGGCAA,-0.261
12,CGAATACC,-0.0967
13,CTCACGTA,0.356
14,ACACTACT,-0.0134
15,GCACCTGC,-0.202
16,ATGGCGTG,0.336
17,CGCGACTA,-0.0528
18,CTTAAGCA,-0.0027
19,ATGCAGGC,-0.024
20,ACAACCGG,-0.197
21,AGAGTAGC,-0.00834
22,GTGCCAAA,-0.0151
23,ACGTGCAC,0.355
24,GCGTCGTA,0.234
25,TCCGTACA,0.0313

row,Sequence,PBM E-score
1,CACGCCGG,-0.211
2,AGCTTTGC,-0.179
3,AGTGACCC,-0.23
4,CGTCGCCA,0.0172
5,CAAGTACG,0.135
6,ATCACGCC,0.0558
7,ACATTACG,0.425
8,CCTCATAG,0.1
9,CGAACGTC,0.238
10,CACGCTTA,0.116
11,AAATACGA,0.302
12,CGTCATTA,0.487
13,AGTCGGAA,-0.0901
14,GAGCGAGA,-0.0193
15,CGTCACGA,0.443
16,CGTCATAG,0.483
17,CAAAAAAA,0.187
18,GCCAGCAA,-0.205
19,ATTCGTAA,0.433
20,CAGGTATG,-0.00478
21,GAGTAGCA,0.0153
22,ACGTGAGG,0.276
23,CCCTGAGC,-0.145
24,GGTAGCCA,-0.238
25,ATACGTGG,0.429

row,Sequence,PBM E-score
1,ATGTCACG,0.325
2,ATTACCTG,0.067
3,CTCCAACC,-0.0963
4,ATACGCAA,0.447
5,CTTCGCGC,0.217
6,GCCCGTCA,-0.00134
7,GTACGGTA,0.207
8,CACACGTA,0.45
9,CAAACGCA,0.0771
10,CACTTGAC,0.186
11,AAACGTCC,0.13
12,GACCAACA,0.17
13,ACGGAAAT,0.226
14,AACTCTAT,-0.186
15,AACGAAAT,0.261
16,AGACGTGA,0.312
17,ACGGTTTG,-0.104
18,AGACAGAT,0.0457
19,CACGTAAC,0.449
20,CAAAGAAG,-0.00535
21,AGTACATA,0.00479
22,TATAACGA,0.186
23,CACGTAAA,0.437
24,GTAATCTA,0.394
25,AGACGGAA,-0.136

row,Sequence,PBM E-score
1,TTACAGAA,-0.0258
2,AGACGAAA,0.199
3,GGTAAGAC,-0.0543
4,GTAACCTA,0.192
5,ACAACTAA,0.161
6,ACATCAGT,0.179
7,TCACTGCA,0.175
8,CACATACG,0.276
9,ATTACGGG,0.206
10,ATGTCAGC,0.129
11,AGGTATTC,0.0465
12,AGATTACT,0.201
13,ACGTACGG,0.38
14,TACGTAAA,0.484
15,AAACGTGC,0.231
16,TCGTACGA,0.282
17,ATGATGCA,0.376
18,ATGATGAC,0.327
19,AGATGCAC,-0.0198
20,ATGACACC,0.26
21,ACACGTTA,0.318
22,CTCCGCCC,-0.254
23,TCTCGTAA,0.276
24,GTAAAAAC,0.184
